The target of test [1] is Progesterone receptor (Homo sapiens) (UniProt P06401). Briefly: qHTS assay to identify small molecule agonists of the progesterone receptor (PR) signaling pathway (AID 1346784; calls by dose curve; further: nearly all actives have a fitted effect of over 30% in size). The method in brief:
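PR-UAS-bla HEK 293T cells (beta-lactamase reporter under UAS) in 2% charcoal-stripped FBS, dosed with 23 nL compound after 6 hr, incubated 16hr at 37C. LiveBLAzer B/G FRET substrate added, fluorescence read after 2 hours.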
In general terms: qHTS replaces the single test concentration by a dilution series.

For test [2] the target is unchanged. Briefly: qHTS assay to identify small molecule antagonists of the progesterone receptor (PR) signaling pathway (AID 1346795; active means well fitted inhibition curve with a large enough effect in the signal ratio in the repeat runs, not every such curve was filed as active; the % refers to the signal ratio; further: potency means the concentration at half of the fitted maximal effect). The procedure, abridged: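 PR-UAS-bla HEK293T cells with beta-lactamase reporter under UAS control, in 2% charcoal-stripped FBS, treated with compounds plus 1 nM promegestone (R5020, final) for 16 hr at 37C. Read-out: FRET beta-lactamase substrate fluorescence after 2 hr at room temperature.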

Test [3] in a line: qHTS assay to identify small molecule antagonists of the progesterone receptor (PR) signaling pathway - cell viability counter screen (AID 1346798). Further: series mostly up to about 92 µM; nearly all actives have a fitted effect of over 50% in size. The procedure, abridged:
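PR-UAS-bla HEK293T cells, 3,000/well in 2% charcoal-stripped FBS medium, dosed with compounds plus R5020 agonist and incubated 16 h at 37C. Viability then measured in the same wells by CellTiter-Glo luminescence after 30 min at RT.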

Test [4] is described as follows: qHTS assay to identify small molecule agonists of the progesterone receptor (PR) signaling pathway - cell viability counter screen (AID 1346799; calls by dose curve; further: nearly all actives have a fitted effect of over 45% in size; further: potency means the concentration at half of the fitted maximal effect). The procedure, abridged: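 Counter screen in the PR-UAS-bla HEK293T wells (2% charcoal-stripped FBS, 16 h compound exposure at 37 C) after the bla read. CellTiter-Glo added, 30 min at room temperature, luminescence read as cell viability.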

Test [5] in a line: qHTS assay to identify small molecule antagonists of the TGF-beta/Smad signaling pathway - cell viability counter screen (AID 1346824). Further: nearly all actives have a fitted effect of over 50% in size. The procedure, abridged: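 SBE-bla HEK 293T cells were plated overnight at 37 C, then given compounds in DMSO plus TGF-beta1 (added as 0.25 ng/mL solution) for 5 hr. After the bla read, CellTiter-Glo was added to the same wells and luminescence read after 30 min at room temperature.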

The nature of test [6]: qHTS assay to identify small molecule agonists of the TGF-beta/Smad signaling pathway - cell viability counter screen (AID 1346829). Further: top concentration of the series differs between compounds; nearly all actives have a fitted effect of over 45% in size. The method in brief: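 After overnight seating at 37 C and 5% CO2, reporter cells got compounds for 5 hr and FRET substrate for 2 hr; cell viability then came from CellTiter-Glo luminescence.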
A short description of test [7]: qHTS assay to identify small molecule agonists of the TGF-beta/Smad signaling pathway (AID 1346859; active means well fitted activation curve with a large enough effect in the signal ratio in the repeat runs, not every such curve was filed as active; the % refers to the signal ratio; further: series mostly up to about 77 µM). The method in brief:
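SBE-bla HEK293T cells plated overnight, then compound exposure for 5 h at 37 C. Beta-lactamase reporter read with LiveBLAzer B/G FRET substrate after 2 h at room temperature, fluorescence at 405 nm excitation, 460/530 nm emission.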

Test [8] addresses Thyrotropin-releasing hormone receptor (Homo sapiens) (UniProt P34981). The test is described as follows: qHTS assay to identify small molecule antagonists of the thyrotropin-releasing hormone receptor (TRHR) signaling pathway (AID 1346877; active means well fitted inhibition curve with a large enough effect in the repeat runs, not every such curve was filed as active; further: series mostly up to about 51 µM). The method in brief: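 Calcium signal in dye-loaded TRHR/HEK293 cells; compounds added 5 min before TRH (1 nM final); fluorescence monitored 3 min at 1 s steps.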

Test [9] has the same target. The test is described as follows: qHTS assay to identify small molecule agonists of the thyrotropin-releasing hormone receptor (TRHR) signaling pathway (AID 1346891; calls by dose curve; further: series mostly up to about 58 µM). The method in brief:
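HEK293 cells expressing TRHR plated 18 h at 37 C/5% CO2, calcium dye-loaded 2 h at 37 C, then compound added (agonist mode); kinetic calcium fluorescence read 3 min at 1 s intervals; 15 concentrations in triplicate.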

The nature of test [10]: Human pregnane X receptor (PXR) small molecule agonists, qHTS cell viability counter screen (AID 1346977). Further: nearly all actives have a fitted effect of over 50% in size. The method in brief: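 PXR-Luc HepG2 cells (2,000/well, 5% charcoal-stripped FBS) preincubated 5 hr, then exposed to compounds 24 hr at 37 C. Viability read in the same wells by CellTiter-Fluor fluorescence, reagent added at 23 hr, 1 hr incubation.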

A number with no mark means an inactive call. Records with an inconclusive call do not appear. Calls of active or inactive are those of the source. Unless noted, the call rests on the fitted dose curve; in most records, active means well fitted curve in the direction sought with a large enough effect in the repeat runs; inconclusive means weak or mixed curves; inactive means no such curve, though single readings can be large; an effect the other way counts as inactive or inconclusive.
On the % scale 0 is the no-effect control and ±100 the full control effect.

Chain of Thyrotropin-releasing hormone receptor (Homo sapiens) (P34981 whole entry, looked up): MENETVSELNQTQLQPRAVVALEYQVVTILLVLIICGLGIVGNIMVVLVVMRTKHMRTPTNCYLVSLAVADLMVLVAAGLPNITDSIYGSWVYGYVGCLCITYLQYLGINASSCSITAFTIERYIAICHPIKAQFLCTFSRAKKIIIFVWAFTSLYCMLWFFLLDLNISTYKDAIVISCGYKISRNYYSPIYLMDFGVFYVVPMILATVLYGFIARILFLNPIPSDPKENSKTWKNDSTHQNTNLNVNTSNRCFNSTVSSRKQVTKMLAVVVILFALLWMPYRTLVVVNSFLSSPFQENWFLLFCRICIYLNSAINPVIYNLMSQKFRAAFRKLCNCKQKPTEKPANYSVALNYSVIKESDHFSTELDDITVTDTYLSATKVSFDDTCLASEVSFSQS
Chain of Progesterone receptor (Homo sapiens) (P06401 whole entry, looked up): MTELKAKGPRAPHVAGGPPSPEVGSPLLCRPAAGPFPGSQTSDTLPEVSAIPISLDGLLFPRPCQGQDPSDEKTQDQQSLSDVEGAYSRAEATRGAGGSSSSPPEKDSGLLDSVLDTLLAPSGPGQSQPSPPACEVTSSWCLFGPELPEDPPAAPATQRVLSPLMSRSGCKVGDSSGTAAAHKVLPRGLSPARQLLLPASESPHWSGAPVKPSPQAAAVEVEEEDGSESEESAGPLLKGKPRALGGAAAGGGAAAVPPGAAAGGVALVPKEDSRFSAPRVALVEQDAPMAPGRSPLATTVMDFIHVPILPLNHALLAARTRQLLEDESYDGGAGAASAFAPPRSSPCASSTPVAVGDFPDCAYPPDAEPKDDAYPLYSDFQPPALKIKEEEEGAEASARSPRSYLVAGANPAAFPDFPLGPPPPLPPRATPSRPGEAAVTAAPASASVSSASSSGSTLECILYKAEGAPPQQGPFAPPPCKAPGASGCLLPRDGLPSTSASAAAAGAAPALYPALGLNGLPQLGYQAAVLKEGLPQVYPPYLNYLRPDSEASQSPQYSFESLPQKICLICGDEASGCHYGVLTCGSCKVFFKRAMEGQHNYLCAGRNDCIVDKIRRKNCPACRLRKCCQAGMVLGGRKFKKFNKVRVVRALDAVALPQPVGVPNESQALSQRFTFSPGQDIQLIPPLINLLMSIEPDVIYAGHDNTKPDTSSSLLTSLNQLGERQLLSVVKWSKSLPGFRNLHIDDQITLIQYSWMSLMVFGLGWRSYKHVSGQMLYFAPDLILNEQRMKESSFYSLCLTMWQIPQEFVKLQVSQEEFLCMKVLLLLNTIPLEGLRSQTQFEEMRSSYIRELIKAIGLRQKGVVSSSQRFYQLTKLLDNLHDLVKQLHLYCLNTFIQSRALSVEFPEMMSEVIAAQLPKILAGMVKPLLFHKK

As to `CCN(CC)CCNC(=O)COc1ccc(Cl)cc1`, the Potency entry in [1], in [2], in test [3], in test [4], in [9] and in test [10] was “inactive” each time. Moreover, the molecule was classed as inactive in test [5], in [6], in test [7] and in [8].
Regarding `O=C(O)[C@@H](O)[C@H](O)[C@H](O)[C@@H](O)C(=O)O`, the Potency result in test [1], in test [2], in test [3], in test [4], in test [9] and in test [10] was “inactive” each time. For the same molecule, the outcome in test [5], in [6], in test [7] and in test [8] was inactive.
For `C=CCCCCCCCCO`, the Potency entry in [1], in [2], in test [3], in test [4], in [9] and in test [10] was “inactive” each time. Also, the result in test [5], in test [6], in test [7] and in test [8] was inactive.
For the molecule `O=C(O)C(=O)Cc1c[nH]c2ccccc12`, the Potency result in test [1], in test [2], in [3], in test [4], in test [9] and in [10] was “inactive” in each case. Moreover, the outcome in test [5], in test [6], in test [7] and in test [8] was inactive.
For the molecule `CC1=C(O)C(=O)OC1C` (stereo not drawn), the Potency entry in [1], in [2], in [3], in [4] and in [9] was “inactive” in each case. The result in [5], in test [6], in [7] and in test [8] was inactive.
Turning to `FC(F)(F)c1ccccc1`, the Potency result in [1], in test [2], in test [3], in test [4], in test [9] and in test [10] was “inactive” each time. The molecule was classed as inactive in test [5], in [6], in test [7] and in test [8].
In the case of `CCN1CC(CCN2CCOCC2)C(c2ccccc2)(c2ccccc2)C1=O` (stereo not drawn), the Potency entry in test [1], in test [2], in test [3], in test [4], in [9] and in test [10] was “inactive” throughout. Also, the call in test [5], in test [6], in test [7] and in [8] was inactive.
`CC(CNC1CCCCC1)OC(=O)c1ccccc1` (stereo not drawn): the Potency result in [1], in test [2], in test [3], in test [4] and in test [9] was “inactive” each time. Besides, the molecule was called inactive in test [5], in [6], in test [7] and in test [8].
Take `CC(C)S`: the Potency result in test [1], in test [2], in test [3], in [4], in test [9] and in test [10] was “inactive” throughout. Besides, the molecule was called inactive in [5], in test [6], in test [7] and in test [8].
In the case of `Cc1cc(S(=O)(=O)O)c(N)cc1Cl`, the Potency result in test [1], in test [2], in [3], in test [4], in test [9] and in test [10] was “inactive” in each case. Also, the result in [5], in test [6], in test [7] and in [8] was inactive.
Take `CCCCCCCCCC/C=C/C#N`: the Potency result in [1], in test [2], in [3], in [4], in test [9] and in test [10] was “inactive” throughout. The outcome in test [5], in test [6], in [7] and in [8] was inactive.
Turning to `Oc1ccccc1F`, the Potency entry in [1], in [2], in test [3], in test [4], in test [9] and in test [10] was “inactive” each time. In addition, the outcome in test [5], in test [6], in test [7] and in test [8] was inactive.
As to `COc1cc(C)ccc1C(C)C`, the Potency result in [1], in test [2], in test [3], in test [4], in test [9] and in test [10] was “inactive” throughout. Also, the result in [5], in test [6], in [7] and in [8] was inactive.
In the case of `Nc1ccc2ccccc2c1S(=O)(=O)O`, the Potency result in test [1], in test [2], in [3], in test [4], in test [9] and in test [10] was “inactive” each time. Besides, the call in test [5], in test [6], in test [7] and in test [8] was inactive.
Turning to `CCOc1ccc(NC(N)=O)cc1`, the Potency result in test [1], in [2], in test [3], in test [4], in test [9] and in test [10] was “inactive” throughout. The result in test [5], in [6], in [7] and in [8] was inactive.
Turning to `CN1CCN(N)CC1`, the Potency entry in test [1], in test [2], in test [3], in test [4], in test [9] and in [10] was “inactive” each time. In addition, the outcome in test [5], in [6], in [7] and in [8] was inactive.
With `COC(=O)c1ccc2cc(C(=O)OC)ccc2c1`, the activation was 2.44% [at 19 µM] in test [1] and 0.192% [at 15.8 µM] in test [7]. For the same molecule, the activity change, negative = inhibition in test [2] was -25.1% [at 18.9 µM]. Also, in test [3], the Potency result was “inactive”. Further, the activity change, negative = cytotoxicity in test [4] was -2.9% [at 19 µM]; in test [6] it was 8.9% [at 15.8 µM]. In addition, the viability change, negative = cytotoxic in test [5] was 0.743% [at 15.8 µM].
For `CCCCNCCCC`, the Potency entry in test [1], in [2], in test [3], in test [4], in test [9] and in test [10] was “inactive” each time. In addition, the molecule was classed as inactive in [5], in test [6], in [7] and in test [8].
Consider `CCCCCCCCc1ccc(S(=O)(=O)O)cc1`, for which the Potency entry in test [1], in [2], in test [3], in [9] and in test [10] was “inactive” each time. Further, the Potency in test [4] is 19.2 µM (active). In addition, the molecule was called inactive in [5], in [6], in test [7] and in [8].
Take `Cc1cc2c(s1)Nc1ccccc1N=C2N1CCN(C)CC1`: the Potency result in test [1], in test [2], in [3], in test [4] and in test [9] was “inactive” throughout. Further, the molecule was called inactive in test [5], in test [6], in test [7] and in test [8].
With `CN(C)CC[C@@H](c1ccc(Cl)cc1)c1ccccn1`, the Potency result in test [1], in test [2], in test [3], in test [4] and in test [9] was “inactive” each time. Further, the molecule was classed as inactive in test [5], in test [6], in [7] and in test [8].
Regarding `CN1CCN(C2=Nc3ccccc3Oc3ccc(Cl)cc32)CC1`, the Potency entry in test [1], in test [3] and in test [4] was “inactive” each time. Besides, the Potency in test [2] is 26.6 µM (active). The call in test [5] was inactive.
Regarding `C1CCOC1`, the Potency entry in [1], in test [2], in [3], in test [4], in test [9] and in test [10] was “inactive” in each case. The call in test [5], in [6], in [7] and in test [8] was inactive.
